Drawing on ChEMBL document CHEMBL1201862, “PubChem BioAssay data set” (2004), this text covers GI50 for six substances.

Among all 42,000 sequences or so, about 3,100 (7.4%) were called active. No stated cut-off is given here; in the data, active = GI50 up to about 1.1 µM and inactive = higher. Not all results are given here. Measured potencies and affinities stand elsewhere.

In this assay the test system is Hs-578T.
As a reminder, the GI50 is the concentration giving 50% growth inhibition. Low readings indicate more potent growth inhibition, high ones less potent growth inhibition. As for CISPLATIN, CHEMBL11359, halving of growth (GI50) required 4.98 µM.
“[Bis(aminomethyl)tetramethylenesilane]tetrachloropaltinum(IV), CHEMBL2146189” yielded a concentration for 50% growth inhibition (GI50) of 21.2 µM.
Substance “[Bis(aminomethyl)dimethylsilane]tetrachloroplatinum(IV), CHEMBL2146190” yielded a GI50 of over 100 µM.
In the case of “[Bis(aminomethyl)pentamethylenesilane]dichloropaltinum(II), CHEMBL2146202”, the 50% growth inhibitory concentration (GI50) was 1.18 µM.
On to “[Bis(aminomethyl)tetramethylenesilane]dichloropaltinum(II), CHEMBL2146205”, for which it took 32.4 µM to inhibit growth by half (GI50).
“[Bis(aminomethyl)pentamethylenesilane]tetrachloropaltinum(IV), CHEMBL2146204” registered a GI50 of 28.8 µM.
